Calb biofilm kill = clotrimazole potentiators killing Candida biofilms, primary screen, with clotrimazole, Alamar Blue. C. albicans biofilm + clotrimazole. inhibition, % at 6 µM. hit rate 0.14% among 85,000;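 active = inhibition above 20%; inactive = inhibition below 20%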;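 also: preformed 24 hr biofilms exposed to compound for 48 hr; 0% = biofilm without compound and 100% = blank killed by clotrimazole plus chlorhexidine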
Phagocyt inh = inhibitors of macrophage phagocytosis, primary screen, imaging, J774A.1 cells, IgG beads; J774A.1 macrophage IgG-bead phagocytosis; inhibition, % at 5 µM; hit rate 0.07% among 110,000; AID 1029, 2008;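 active = inhibition above the mean of the plate negative controls plus 5 SD, cut at about 13% in these data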;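 also: phagocytic index as fraction of beads internalized from green versus red external bead signal; plate controls were DMSO negative control for no effect and cytochalasin-D positive control for full effect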
S1P2 antag = human S1P2 receptor antagonists, primary screen, cell-based; cell-based S1P2 antagonist assay, inhibition at 5 uM; inhibition, % at 5 µM; hit rate 0.21% among 97,000; in the data active = inhibition above about 45%;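 also: CRE beta-lactamase reporter cells expressing human S1P2 stimulated with S1P; 0% = agonist at EC80 alone and 100% = agonist plus reference antagonist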
Target sequence (O95136 whole entry, looked up): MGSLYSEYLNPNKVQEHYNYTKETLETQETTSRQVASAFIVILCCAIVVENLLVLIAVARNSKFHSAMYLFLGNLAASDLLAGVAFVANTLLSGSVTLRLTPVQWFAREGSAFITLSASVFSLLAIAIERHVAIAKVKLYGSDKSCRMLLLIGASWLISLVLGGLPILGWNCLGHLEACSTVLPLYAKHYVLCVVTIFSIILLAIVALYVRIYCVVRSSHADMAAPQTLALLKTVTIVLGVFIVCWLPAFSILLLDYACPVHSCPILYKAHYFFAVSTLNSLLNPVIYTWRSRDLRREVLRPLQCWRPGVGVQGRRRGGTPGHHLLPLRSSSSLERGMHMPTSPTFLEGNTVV
S1P2 agonist = S1P2 receptor agonists, primary screen, cell-based | AID 729, 2007 | S1P2-expressing cell line, agonist reporter read-out | hit rate 0.46% among 97,000 | activation, % at 4.5 µM | Sphingosine 1-phosphate receptor 2 (Homo sapiens), O95136; in the data active = activation above about 16%;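 also: 0% = vehicle low control and 100% = maximal reference agonist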
GALR2 ag = GALR2 receptor agonists, primary screen, cell-based; Galanin receptor type 2 (Homo sapiens), O43603; GALR2-expressing cells, agonist activation read-out; activation, % (concentration not given with the values); hit rate 0.48% among 140,000; AID 803, 2007; in the data active = activation above about 5%, passing the limit was not always enough;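 also: 0% = vehicle buffer wells and 100% = reference agonist at full effect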
GALR2 antag = GALR2 antagonists in receptor-expressing cells, primary screen | Galanin receptor type 2 (Homo sapiens), O43603 | antagonist mode | inhibition, % at 4 µM | hit rate 0.39% among 140,000; in the data active = inhibition above about 27%;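 also: cells stimulated with galanin 1-16 at roughly its EC80; 0% = agonist challenge control and 100% = basal control without agonist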
* = called active by the depositor. A selection: hits, their analogues and other compounds. The true share with any hit is near 1.3%.

For O=C(c1ccc(NC2=NC3CS(=O)(=O)CC3S2)cc1)N1CCc2ccccc2C1 (stereo not drawn) the results were Calb biofilm kill 29*, Phagocyt inh -2, GALR2 ag -1 and GALR2 antag 18.
`O=c1oc2ccccc2cc1-c1nc2c(s1)CCCC2` gave Phagocyt inh -1, S1P2 antag -6, S1P2 agonist 16*, GALR2 ag 17* and GALR2 antag 17.
`O=C(Nc1nnc(-c2ccc(Cl)cc2)o1)c1nc2ccccc2s1` gave Calb biofilm kill 10, Phagocyt inh 0, S1P2 antag 51*, S1P2 agonist -9, GALR2 ag 0 and GALR2 antag -7.
Screening N=c1c(-c2nc3ccccc3[nH]2)cc(C(=O)c2cccs2)nn1-c1ccccc1 returned Calb biofilm kill 5, S1P2 antag -25, S1P2 agonist 22*, GALR2 ag -3 and GALR2 antag 1.
`CCOc1ccc(-n2c(=O)c3c(C)c(C)sc3n(CC(=O)NCc3ccco3)c2=O)cc1` gave Calb biofilm kill 8, Phagocyt inh 0, S1P2 antag 3, S1P2 agonist -7, GALR2 ag -2 and GALR2 antag 3.
`CC1=CC(C)(C)N(C(=O)CSc2nnc(C)s2)c2ccc(C)cc21` gave S1P2 antag -10, S1P2 agonist -2, GALR2 ag -1 and GALR2 antag 2.
For COc1ccc(C2=Nn3c(nnc3-c3ccccc3OC)SC2)cc1OC the results were S1P2 antag -33, S1P2 agonist 34*, GALR2 ag 3 and GALR2 antag 30*.
For O=C(Nc1cccc2ncccc12)C12CC3CC(CC(C3)C1)C2 the results were Calb biofilm kill 2, Phagocyt inh -2, S1P2 antag -9, S1P2 agonist -4, GALR2 ag 0 and GALR2 antag -14.
For Clc1ccc(Nc2nc3ccccc3n3nnnc23)cc1 the results were Calb biofilm kill 5, Phagocyt inh -1, S1P2 antag -9, S1P2 agonist 1, GALR2 ag -1 and GALR2 antag -7.
CCc1ccc2[nH]c(=O)c(CN(Cc3ccc4c(c3)OCO4)Cc3nnnn3C3CCCC3)cc2c1 was read as Calb biofilm kill 5, Phagocyt inh 5, S1P2 antag 1, S1P2 agonist 24*, GALR2 ag -2 and GALR2 antag 1.
`Cc1cc(C)cc(NC(=O)CN2CCCN(S(=O)(=O)c3ccc(Br)s3)CC2)c1` gave Calb biofilm kill 2, Phagocyt inh -1, S1P2 antag -10, S1P2 agonist -2, GALR2 ag -1 and GALR2 antag -7.
`COc1ccc(NC(=O)c2cccc(F)c2)cc1Cl` gave Calb biofilm kill 1, Phagocyt inh 0, S1P2 antag 5, S1P2 agonist -3, GALR2 ag -1 and GALR2 antag 7.
For Cn1nc(-c2ccc(N3CCOCC3)c(NS(=O)(=O)c3ccc(Cl)cc3)c2)c2ccccc2c1=O the results were Calb biofilm kill 8, S1P2 antag -29, S1P2 agonist -1, GALR2 ag 1 and GALR2 antag 6.
For N#CCCS(=O)(=O)c1nnnn1-c1ccccc1 the results were Calb biofilm kill 0, Phagocyt inh 0, S1P2 antag 64*, S1P2 agonist -11, GALR2 ag -5 and GALR2 antag 59*.
`CCn1c(N2CCC(C)CC2)nc2c1c(=O)n(C)c(=O)n2C` gave Calb biofilm kill 2, Phagocyt inh -1, S1P2 antag 9, S1P2 agonist -8, GALR2 ag -3 and GALR2 antag 3.
CCCCCCCCSc1nnc(CSc2nc3nc(C)cc(C)n3n2)o1 was read as S1P2 antag 0, S1P2 agonist -10, GALR2 ag -2 and GALR2 antag -10.
For COc1ccccc1NC(=O)COc1ccccc1 the results were Calb biofilm kill -2, Phagocyt inh -1, S1P2 antag 14, S1P2 agonist -4, GALR2 ag -1 and GALR2 antag 4.
`CCOc1ccc(OCC)c(NC(=O)CSc2nc3c(c(=O)n(C)c(=O)n3C)n2C(C)C)c1` gave Calb biofilm kill -1, Phagocyt inh 1, S1P2 antag -38, S1P2 agonist 26*, GALR2 ag 0 and GALR2 antag -1.
Screening O=c1ccn(-c2cccc(C(F)(F)F)c2)nc1-c1ccn(-c2cccc(Cl)c2)n1 returned S1P2 antag -24, S1P2 agonist 28*, GALR2 ag -1 and GALR2 antag -3.
`COc1ccc(OCC(=O)Nc2ccccc2O)cc1` gave Calb biofilm kill 82*, Phagocyt inh 0, S1P2 antag -13, S1P2 agonist -3, GALR2 ag -1 and GALR2 antag -11.
Screening Cc1cc(C(=O)CN2C(=O)NC(C)(c3cccc(Br)c3)C2=O)c(C)n1Cc1ccco1 (stereo not drawn) returned Calb biofilm kill 7, Phagocyt inh 0, S1P2 antag -11, S1P2 agonist 36*, GALR2 ag -1 and GALR2 antag -4.
For CC(=O)c1nn(-c2ccc(Br)cc2)cc1C(=O)c1ccco1 the results were Calb biofilm kill 6, S1P2 antag -10, S1P2 agonist -1, GALR2 ag -1 and GALR2 antag -7.
Screening N#Cc1cc2ccccc2nc1SCc1ccccn1 returned Calb biofilm kill 3, Phagocyt inh 0, S1P2 antag 13, S1P2 agonist -7, GALR2 ag -2 and GALR2 antag 20.
CN(C)S(=O)(=O)c1ccc(Nc2nc(C3CC3)nc3c2nnn3Cc2ccccc2Cl)cc1 was read as Phagocyt inh -8, GALR2 ag -1 and GALR2 antag 6.
O=C(Nc1ccccc1)c1sc2cc(C(F)(F)F)cnc2c1-c1cccs1 was read as Calb biofilm kill 1, S1P2 antag 46*, S1P2 agonist -6, GALR2 ag -1 and GALR2 antag 3.
`O=C(N/N=C/c1cn(-c2ccccc2)nc1-c1cc2ccccc2o1)c1cccnc1` gave Phagocyt inh -1, GALR2 ag 1 and GALR2 antag 17.
For CCCCCn1c(=NC(C)=O)c(C#N)cc2c(=O)n3ccccc3nc21 the results were Calb biofilm kill 5, Phagocyt inh 0, S1P2 antag -36, S1P2 agonist 9, GALR2 ag 2 and GALR2 antag 2.
`CCn1c2ccccc2c2nc3ccccc3nc21` gave Calb biofilm kill 4, Phagocyt inh 0, S1P2 antag -36, S1P2 agonist 19*, GALR2 ag 1 and GALR2 antag -4.
Screening COc1cc(S(=O)(=O)N2CCN=C2c2ccccc2)ccc1F returned Calb biofilm kill -2, Phagocyt inh -1, S1P2 antag 2, S1P2 agonist 27*, GALR2 ag -2 and GALR2 antag 2.
CCOC(=O)c1sc(Nc2nc3c(OC)cccc3s2)nc1C was read as Phagocyt inh 5, GALR2 ag 46* and GALR2 antag -3.
For CN(C(=O)c1ccncc1)c1nnc(-c2ccccn2)s1 the results were Calb biofilm kill -3, Phagocyt inh -2, S1P2 antag -4, S1P2 agonist -8, GALR2 ag 0 and GALR2 antag 2.
